This note sets out measurements from PubChem BioAssay (NCI).

Structures are written as SMILES. This is part of a sample that, as a whole, favours compounds with a hit. Of some 79,000 tested, about 15% had one in any assay. Unmarked numbers belong to inactive results. Calls of active or inactive are those of the source. Rule as the data show it: active = growth inhibition above about 70%; inactive = the rest.

The first test in a line: NCI Yeast Anticancer Drug Screen. Data for the sgs1 mgt1 strain (AID 161).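 Also: 0% = growth of cultures given vehicle only.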 The following applies: S. cerevisiae sgs1 mgt1 strain, at 5.0 µM (retest, dose inferred, filed as 0.5), hits give high values. The essentials: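 Compounds are added to genetically altered yeast, and growth is compared with cultures given vehicle alone to give percent inhibition.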
As for `CCC1(c2ccc(N3C(=O)c4ccccc4C3=O)cc2)CCC(=O)NC1=O` (stereo not given), the growth inhibition is -20%.
In the case of `CN(C)c1c([N+](=O)[O-])cc(N2C(=O)C=CC2=O)cc1[N+](=O)[O-]`, the growth inhibition was 23%.
Turning to `CCOC1(OCC)Oc2c(Cl)c(Cl)c(Cl)c(Cl)c2OC1(OCC)OCC`, the growth inhibition was 12%.
On the same count and under the same terms, the value for `CC(=O)NC1=C(Oc2ccccc2)C(=O)c2ccccc2C1=O` was 88% (active); that for `CC1SC(=S)N(c2ccc(Cl)cc2)C1=O` (stereo not given) was 2%.
On to `CC(NNC(=S)N1CC2CCC(CC2)C1)c1cc2ccccc2cn1` (stereo not given), for which the growth inhibition was 98% (active).
Still for that read-out and setting: the value for `CCCCCCCCCCCCCC(=O)N1CCOCC1` was -3%.
Take `COC(O)C(=O)c1c2c(cc3c1CC1(Cc4cc5c(cc4C1)CCC5)C3)CCC2` (stereo not given): the growth inhibition is 94% (active).
The same measure, in the same setting: the value for `CCC(=O)OCC(=O)c1ccc(-c2ccccc2)cc1` was -2%; that for `CN(Cc1cnc2nc(N)nc(N)c2n1)c1ccc(C(=O)NC(CCC(=O)O)C(=O)O)cc1` (stereo not given) was 9%.
With `COc1ccc(C(=O)Nc2ccc(O)c(=O)cc2)cc1`, the growth inhibition was 25%.
For the molecule `c1cc[c]([Sn]([NH]c2ncnc3[nH]cnc23)([NH]c2ncnc3[nH]cnc23)[c]2ccccc2)cc1`, the growth inhibition is 2%.
Turning to `CCCCCCCCCCCC1C(C#N)C(=O)NC(=O)C1C#N` (stereo not given), the growth inhibition is 87% (active).
As for `c1ccc(CSc2nnc3c4ccccc4c4ccccc4c3n2)cc1`, the growth inhibition was 5%.
`Cc1ccc(-n2cc(-c3ccc(Cl)cc3)c3c(N)ncnc32)cc1`: the growth inhibition is 60%.
Turning to `C[C@]12CCC3[C@@H](CC[C@@H]4c5nonc5CC[C@]34C)C1CCC(=O)N2` (stereo not given in full), the growth inhibition was 11%.
As to `CCN(CC)Cc1cc(N=Nc2c(O)ccc3c(N=Nc4ccc(O)c(CN(CC)CC)c4)c(O)ccc23)ccc1O`, the growth inhibition was 1%.
Same read-out and setting: then `CC(C)(C)c1ccc(OC(=O)Nc2ccc(Cl)cc2[N+](=O)[O-])c(Br)c1`, with 3%; and `CCC(CCCN(CC)CCc1ccccc1)OC(=O)c1cc(OC)c(OC)c(OC)c1` (stereo not given), with -1%.
For `CCN1/C(=C\c2cc[n+](CC)c3ccccc23)C=Cc2ccccc21`, the growth inhibition was -1%.
For the molecule `CC1=C(C(=O)Nc2ccccc2C)C(c2ccc(Cl)c(Cl)c2)C(C(=O)Nc2ccccc2C)=C(C)N1`, the growth inhibition was -5%.
In the case of `Clc1ccc2nc3c(c(N4CCOCC4)c2c1)CCCC3`, the growth inhibition is 94% (active).
Same read-out and setting: the value for `N#Cc1cc2cccn2c2c1cnn2-c1ccccc1` was -1%; that for `COc1cccc(C2c3cc4c(cc3OC(Nc3ccccc3)C2C)OCO4)c1O` (stereo not given) was 1%; that for `Nc1nc(-c2ccccc2)c(-c2ccccc2)c(-c2nc(N)nc(-c3ccccc3)c2-c2ccccc2)n1` was -1%.
The same measure, in the same setting: the value for `CCOC(C)c1ccccc1` (stereo not given) was 16%; that for `O=C1OC(CCCl)(c2ccccc2)CC1CN1CCOCC1` (stereo not given) was -2%; that for `OC(Cc1ccccc1)(c1ccccc1)C(O)(Cc1ccccc1)c1ccccc1` (stereo not given) was 0%.
Still for that read-out and setting: then `COc1ccc(N=N/N=c2\sc3cc(OC)ccc3n2C)cc1`, with -2%; and `CCCCCC(CO)C(O)(C(F)(F)F)C(F)(F)F` (stereo not given), with 1%; and `CC1=C(C(=O)Nc2ccccc2)C(c2ccccc2F)C(C(=O)Nc2ccccc2)=C(C)N1`, with -4%.
Regarding `CCOCCC(=O)NNc1ccccc1`, the growth inhibition was 6%.
On the same count and under the same terms, then `CCOC(=O)C(Br)C(Br)c1cccc([N+](=O)[O-])c1` (stereo not given), with 99% (active); and `Cc1ccc(-c2c(C#N)c(-c3ccccc3)n(NS(=O)(=O)c3ccc(C)cc3)c(=O)c2C#N)cc1`, with 35%; and `CNC(=O)N1N[C@H](c2ccccc2)[C@@H]1c1ccccc1`, with 21%.
In the case of `CCCCCCCCCN(CCCCCCCCC)CC(O)c1cc2c(c3ccccc13)CCCC2` (stereo not given), the growth inhibition is 53%.
On the same count and under the same terms, then `O=C(O)C(c1ccc(Cl)cc1)c1ccc(Cl)cc1`, with 7%.
The same measure, in the same setting: then `O=C1c2ccc3ccccc3c2CN2C(=O)CCC12` (stereo not given), with -5%; and `CCCCCCCCCCCCCCCCNc1ccn(C2CC(OP(=O)(O)OCC3OC(n4cc(CC)c(=O)[nH]c4=O)CC3O)C(CO)O2)c(=O)n1` (stereo not given), with 94% (active); and `Cc1cc(Cl)c(O)c(-c2cc(-c3cccc([N+](=O)[O-])c3)c3c(N)[nH]c(=S)nc3n2)c1`, with 3%.

The same test, now with this note: S. cerevisiae sgs1 mgt1 strain, at 50.0 µM (retest, dose inferred, filed as 5.0), hits give high values.
With `CCC1(c2ccc(N3C(=O)c4ccccc4C3=O)cc2)CCC(=O)NC1=O` (stereo not given), the growth inhibition was 5%.
As to `CN(C)c1c([N+](=O)[O-])cc(N2C(=O)C=CC2=O)cc1[N+](=O)[O-]`, the growth inhibition was 100% (active).
On the same count and under the same terms, the value for `CCOC1(OCC)Oc2c(Cl)c(Cl)c(Cl)c(Cl)c2OC1(OCC)OCC` was 96% (active); that for `CC(=O)NC1=C(Oc2ccccc2)C(=O)c2ccccc2C1=O` was 100% (active); that for `CC1SC(=S)N(c2ccc(Cl)cc2)C1=O` (stereo not given) was 47%.
Regarding `CC(NNC(=S)N1CC2CCC(CC2)C1)c1cc2ccccc2cn1` (stereo not given), the growth inhibition was 99% (active).
Turning to `CCCCCCCCCCCCCC(=O)N1CCOCC1`, the growth inhibition is 99% (active).
Consider `COC(O)C(=O)c1c2c(cc3c1CC1(Cc4cc5c(cc4C1)CCC5)C3)CCC2` (stereo not given), for which the growth inhibition is 98% (active).
For the molecule `CCC(=O)OCC(=O)c1ccc(-c2ccccc2)cc1`, the growth inhibition was 18%.
Turning to `CN(Cc1cnc2nc(N)nc(N)c2n1)c1ccc(C(=O)NC(CCC(=O)O)C(=O)O)cc1` (stereo not given), the growth inhibition is 53%.
Consider `COc1ccc(C(=O)Nc2ccc(O)c(=O)cc2)cc1`, for which the growth inhibition is 66%.
`c1cc[c]([Sn]([NH]c2ncnc3[nH]cnc23)([NH]c2ncnc3[nH]cnc23)[c]2ccccc2)cc1`: the growth inhibition was 96% (active).
Same read-out and setting: then `CCCCCCCCCCCC1C(C#N)C(=O)NC(=O)C1C#N` (stereo not given), with 92% (active); and `c1ccc(CSc2nnc3c4ccccc4c4ccccc4c3n2)cc1`, with 5%; and `Cc1ccc(-n2cc(-c3ccc(Cl)cc3)c3c(N)ncnc32)cc1`, with 94% (active).
On the same count and under the same terms, the value for `C[C@]12CCC3[C@@H](CC[C@@H]4c5nonc5CC[C@]34C)C1CCC(=O)N2` (stereo not given in full) was 27%; that for `CCN(CC)Cc1cc(N=Nc2c(O)ccc3c(N=Nc4ccc(O)c(CN(CC)CC)c4)c(O)ccc23)ccc1O` was 76% (active); that for `CC(C)(C)c1ccc(OC(=O)Nc2ccc(Cl)cc2[N+](=O)[O-])c(Br)c1` was 37%.
Still for that read-out and setting: the value for `CCC(CCCN(CC)CCc1ccccc1)OC(=O)c1cc(OC)c(OC)c(OC)c1` (stereo not given) was 30%; that for `CCN1/C(=C\c2cc[n+](CC)c3ccccc23)C=Cc2ccccc21` was 86% (active); that for `CC1=C(C(=O)Nc2ccccc2C)C(c2ccc(Cl)c(Cl)c2)C(C(=O)Nc2ccccc2C)=C(C)N1` was -5%.
For `Clc1ccc2nc3c(c(N4CCOCC4)c2c1)CCCC3`, the growth inhibition was 98% (active).
For `N#Cc1cc2cccn2c2c1cnn2-c1ccccc1`, the growth inhibition is -11%.
For the molecule `COc1cccc(C2c3cc4c(cc3OC(Nc3ccccc3)C2C)OCO4)c1O` (stereo not given), the growth inhibition was 97% (active).
Same read-out and setting: then `Nc1nc(-c2ccccc2)c(-c2ccccc2)c(-c2nc(N)nc(-c3ccccc3)c2-c2ccccc2)n1`, with 0%.
`CCOC(C)c1ccccc1` (stereo not given): the growth inhibition was 62%.
`O=C1OC(CCCl)(c2ccccc2)CC1CN1CCOCC1` (stereo not given): the growth inhibition was 75% (active).
In the case of `OC(Cc1ccccc1)(c1ccccc1)C(O)(Cc1ccccc1)c1ccccc1` (stereo not given), the growth inhibition is 52%.
The same measure, in the same setting: then `COc1ccc(N=N/N=c2\sc3cc(OC)ccc3n2C)cc1`, with 22%.
Consider `CCCCCC(CO)C(O)(C(F)(F)F)C(F)(F)F` (stereo not given), for which the growth inhibition is 9%.
On the same count and under the same terms, the value for `CC1=C(C(=O)Nc2ccccc2)C(c2ccccc2F)C(C(=O)Nc2ccccc2)=C(C)N1` was 17%.
Take `CCOCCC(=O)NNc1ccccc1`: the growth inhibition is 41%.
The same measure, in the same setting: the value for `CCOC(=O)C(Br)C(Br)c1cccc([N+](=O)[O-])c1` (stereo not given) was 100% (active); that for `Cc1ccc(-c2c(C#N)c(-c3ccccc3)n(NS(=O)(=O)c3ccc(C)cc3)c(=O)c2C#N)cc1` was 70% (active).
Still for that read-out and setting: then `CNC(=O)N1N[C@H](c2ccccc2)[C@@H]1c1ccccc1`, with 63%; and `CCCCCCCCCN(CCCCCCCCC)CC(O)c1cc2c(c3ccccc13)CCCC2` (stereo not given), with 97% (active).
The same measure, in the same setting: then `O=C(O)C(c1ccc(Cl)cc1)c1ccc(Cl)cc1`, with 99% (active); and `O=C1c2ccc3ccccc3c2CN2C(=O)CCC12` (stereo not given), with 28%; and `CCCCCCCCCCCCCCCCNc1ccn(C2CC(OP(=O)(O)OCC3OC(n4cc(CC)c(=O)[nH]c4=O)CC3O)C(CO)O2)c(=O)n1` (stereo not given), with 97% (active).
In the case of `Cc1cc(Cl)c(O)c(-c2cc(-c3cccc([N+](=O)[O-])c3)c3c(N)[nH]c(=S)nc3n2)c1`, the growth inhibition is 38%.
